Marburg entry inh = qHTS for inhibitors of binding or entry into cells for Marburg Virus; Marburg virus pseudotyped entry inhibition, cell reporter; Potency, µM (titrated, usually from 37.8 µM), inactives show at the highest dose activity change, negative = inhibition, usual class: inhibitors; 1.8% of 300,000 active; calls by dose curve; tested in HEK293 cells; also: potency is read from the fitted curve at half-maximal effect; % is scaled to controls: 0 for no effect and ±100 for the full control effect
Shiga toxin inh = A qHTS for Small Molecule Inhibitors of Shiga Toxin; Vero cells, Shiga toxin protein synthesis inhibition reporter; inhibition, % at 38.7 µM; 9.2% of 290,000 active; AID 2315, 2010; in the data active = inhibition mostly above about 28%, no sharp cut-off; inactive = mostly below about 43%; also: 0% is about no effect
CHX counter = Cycloheximide Counterscreen for Small Molecule Inhibitors of Shiga Toxin; cell reporter, cycloheximide protein synthesis inhibition counterscreen; max response, %; 12% of 300,000 active; in the data active = max response mostly above about 13%, no sharp cut-off; inactive = mostly below about 14%; also: read at 38.3 µM for the half of the compounds with a filed dose; 0% is about no effect
LASV entry inh = qHTS for Inhibitors of binding or entry into cells for Lassa Virus; Lassa virus pseudotype entry inhibition, cell reporter; Potency, µM (top dose mostly 37.9 µM), for the others: at the highest dose activity change, negative = inhibition, actives largely listed as inhibitors; 1.2% of 300,000 active; AID 540256, 2011; calls by dose curve; tested in HEK293 cells; also: potency is read from the fitted curve at half-maximal effect; % is scaled to controls: 0 for no effect and ±100 for the full control effect; nearly all actives have a fitted effect of over 50% in size
* hit, by the source's call; [ ] = dose if it differs, or a comment. Most compounds without a hit are left out; they make up all but 12% or so of the library.

Results for COC(=O)c1c(-c2ccccc2)c[nH]c1C ?
Marburg entry inh: 9.2%; Shiga toxin inh: 81.9*; CHX counter: 23.8*; LASV entry inh: 26.6%

How did O=C(N/N=C/c1cc2c(cc1Cl)OCO2)c1cc(-c2ccccc2)n[nH]1 do in these assays?
Marburg entry inh: 16.6%; Shiga toxin inh: -23.4; CHX counter: -1.4; LASV entry inh: -29.5%

How did CN1CCN(c2nc(-c3ccc(Cl)s3)cs2)CC1 do in these assays?
Marburg entry inh: 26.7%[46.1 µM]; Shiga toxin inh: 50.5*; CHX counter: 46.0*; LASV entry inh: 4.1%

What do the screens show for `COc1ccc(-c2cc(C(=O)Nc3c(C)n(C)n(-c4ccccc4)c3=O)c3ccccc3n2)cc1`?
Marburg entry inh: inconclusive; Shiga toxin inh: 3.7; CHX counter: -3.4; LASV entry inh: -2.0%

Results for O=C(CCS(=O)(=O)c1ccc(Br)cc1)Nc1ccc2c(c1)OCO2 ?
Marburg entry inh: 19.2%; Shiga toxin inh: 36.0; CHX counter: 14.8*; LASV entry inh: -0.1%

What do the screens show for `O=C(CCC(=O)c1cccs1)Nc1ccccc1F`?
Marburg entry inh: inconclusive; Shiga toxin inh: 37.1; CHX counter: 16.5*; LASV entry inh: 0.4%

What do the screens show for `COc1ccc(CS(=O)c2nc(C)cc(C)c2S(C)(=O)=O)cc1` (centres undefined)?
Marburg entry inh: 3.7%[46.1 µM]; Shiga toxin inh: -8.2; CHX counter: 7.3; LASV entry inh: -4.3%[46.1 µM]

How did CCCCCCN1C[C@H](O)[C@@H](n2cc(-c3ccc(F)cc3)nn2)C[C@H]1c1ccc(C)cc1 do in these assays?
LASV entry inh: 25µM*

How did O=C(NCCCCc1ccccc1)c1ccc(Br)cc1 do in these assays?
Shiga toxin inh: 55.7*; CHX counter: 38.1*

How did COC(=O)Cn1c(SCCOc2ccccc2OC)nc2ccccc21 do in these assays?
Marburg entry inh: -25.4%[46.1 µM]; LASV entry inh: 14.1%[46.1 µM]

What do the screens show for `CC(=O)OC1=CN(Cc2ccccc2)S(=O)(=O)c2ccccc21`?
Marburg entry inh: 8.4%[46.1 µM]; LASV entry inh: -18.2%[46.1 µM]

How did COc1cc(/C=N/Nc2nc(N3CCCC3)nc(N3CCCC3)n2)ccc1OCc1ccccc1F do in these assays?
Marburg entry inh: -23.7%[46.1 µM]; Shiga toxin inh: 40.1; CHX counter: 9.9; LASV entry inh: 9.3%[46.1 µM]

What do the screens show for `Cc1cccc(Oc2coc3cc(OC(=O)c4cncc(Br)c4)ccc3c2=O)c1`?
Marburg entry inh: inconclusive; Shiga toxin inh: 22.0; CHX counter: 1.7; LASV entry inh: 21.4%

Results for CC(C)n1c(O)c(/C=C2\C=NN=C2c2ccccc2)sc1=S ?
Marburg entry inh: 11.2µM*; Shiga toxin inh: -0.7; CHX counter: -1.5; LASV entry inh: inconclusive

Results for CCOC(=O)CCN1C(=O)[C@H]2[C@H]3[C@H](O)[C@H](O)C/C(=N\OCc4ccccc4)[C@@H]3CC[C@H]2C1=O ?
Marburg entry inh: -7.2%[14.2 µM]

Results for COc1ccc(CCNCC2C(Oc3ccc(Cl)cc3)C(=O)N2c2ccccc2C)cc1OC (centres undefined) ?
Marburg entry inh: 11.2µM*; Shiga toxin inh: -25.4; CHX counter: -2.0; LASV entry inh: 4.6%[46.1 µM]

How did O=C(Nc1ccc(Oc2ccc3nc(NC(=O)c4ccccc4)[nH]c3c2)cc1)Nc1cc(C(F)(F)F)ccc1F do in these assays?
LASV entry inh: 6.28µM*

What do the screens show for `CCC(C)NC(=O)Cn1c(=O)n(Cc2ccc(C(=O)NCCCOC)cc2)c(=O)c2ccccc21` (centres undefined)?
Marburg entry inh: 16.5%[46.1 µM]; LASV entry inh: 0.1%[46.1 µM]

How did O=C(CCc1ccccc1)NC(c1cccs1)c1cc(Cl)c2cccnc2c1O (centres undefined) do in these assays?
Marburg entry inh: inconclusive; Shiga toxin inh: -12.2; CHX counter: 8.5; LASV entry inh: 2.82µM*

Results for O=C(C1CCCCC1)N1C[C@@H](n2cc(-c3ccc(F)cc3)nn2)[C@@H](O)C[C@@H]1c1ccccc1 ?
LASV entry inh: -2.3%[46.1 µM]

Results for Clc1ccc(-c2cn3cccnc3n2)cc1 ?
Marburg entry inh: 10.8%[46.1 µM]; Shiga toxin inh: 22.0; CHX counter: 18.7*; LASV entry inh: -0.2%

What do the screens show for `CN(CC(=O)Nc1c(Cl)cccc1Cl)C(=O)c1ccc2ccccc2n1`?
Marburg entry inh: 26.9%; LASV entry inh: -7.0%

What do the screens show for `COc1ccc(/C=N/NC(=O)c2ccn[nH]2)cc1Cn1nc(C)c([N+](=O)[O-])c1C`?
Shiga toxin inh: 68.6*; CHX counter: 22.9*

What do the screens show for `Cc1cc(=O)n2c3c(c4c(cc13)c(CN(C)C)cc(=O)n4C)OC2`?
Marburg entry inh: inconclusive; LASV entry inh: -14.5%

How did CN(CCCNC(=O)c1cc2c(Cl)nc3ccccc3c2s1)Cc1ccccc1 do in these assays?
Marburg entry inh: 10µM*; Shiga toxin inh: -8.1; CHX counter: -0.5; LASV entry inh: inconclusive

How did COC1=C[C@H](C(=O)NCCNC(C)=O)[C@@]2(C)Cc3ccccc3[C@@H]2CC1=O do in these assays?
Marburg entry inh: -20.2%[14.2 µM]; LASV entry inh: inconclusive

How did COc1cc(C(=O)OCC(=O)NCc2ccco2)cc(OC)c1OC do in these assays?
Marburg entry inh: inconclusive; Shiga toxin inh: -3.9; CHX counter: -1.1; LASV entry inh: 1.5%

How did Cc1onc(-c2ccc(Cl)cc2)c1-c1ccnc(SCC(=O)Nc2cc(Cl)cc(Cl)c2)n1 do in these assays?
Marburg entry inh: 7.94µM*; Shiga toxin inh: 5.2; CHX counter: 1.4; LASV entry inh: inconclusive

Results for COc1ccc2[nH]c(=O)c(CN(Cc3ccccc3OC)Cc3nnnn3CC3CCCO3)cc2c1 (centres undefined) ?
Marburg entry inh: -22.2%; Shiga toxin inh: -31.3; CHX counter: -2.7; LASV entry inh: -2.2%

What do the screens show for `COc1ccccc1OCC(=O)NC1CCCCCCC1`?
Marburg entry inh: -15.5%; LASV entry inh: -1.0%

Results for Cc1nc2ccc(NC(=O)c3ccc(Cl)s3)cc2s1 ?
Shiga toxin inh: 76.6*; CHX counter: 15.0

What do the screens show for `Cc1nc2nc(NC(=O)c3ccco3)nn2c(C)c1Cl`?
Shiga toxin inh: 43.1*; CHX counter: 9.2

How did CCCCn1c(=O)c2oc3ccccc3c2n(Cc2ccccc2C)c1=O do in these assays?
LASV entry inh: 1.3%[46.1 µM]

How did CCN(C(=O)c1ccc(S(=O)(=O)N2CCC(C)CC2)cc1)C1CCS(=O)(=O)C1 (centres undefined) do in these assays?
Marburg entry inh: 19.8%; LASV entry inh: -5.6%

Results for CC(=O)N1N=C(c2ccccc2)CC1c1cn(C)c2ccccc12 (centres undefined) ?
Marburg entry inh: inconclusive; Shiga toxin inh: 115.4*; CHX counter: 52.0*; LASV entry inh: -15.1%

How did CSC(=S)NN=C(C)c1cccc(C)n1 do in these assays?
Marburg entry inh: 5.01µM*; LASV entry inh: inconclusive

What do the screens show for `COc1ccccc1/C=N\N=C(\N)c1ccccn1`?
Marburg entry inh: inconclusive; Shiga toxin inh: 88.9*; CHX counter: 55.3*; LASV entry inh: -7.8%

How did O=C(O)c1cc(N2CCCCC2)ccn1 do in these assays?
Marburg entry inh: 9.6%; LASV entry inh: 9.6%

How did COc1ccc2[nH]c3c(c2c1)CCN1C(=O)C(CC(=O)NC(C)(C)C)C[C@H](C(=O)N2CCCCC2)[C@@]31C (some centres undefined) do in these assays?
Marburg entry inh: -1.1%

From PubChem BioAssay
